# Compound activity as filed in PubChem.
# In the library only some 13% were active in any assay of this set; here they are far more common.
# Pf growth 48h: inhibits P. falciparum growth in the first generation, 48 h; P. falciparum luciferase growth in erythrocytes, 48 h; 310,000 compounds, 5.9% hits; Potency, µM (series often up to 28.7 µM), hits mostly inhibitors
#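 Erythrocytes infected with P. falciparum carrying an integrated firefly luciferase reporter (2% hematocrit, 0.1% parasitemia final) were exposed to compounds in RPMI 1640 with 0.5% Albumax at 37 C, 5% CO2. Growth inhibition was scored as reduced luminescence.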
# HCMV antiviral: inhibitors of human cytomegalovirus | HFF cells, HCMV-luciferase reporter, 72 h; hits give low values | activity change, negative = inhibition, % at 57.5 µM | 410,000 compounds, 4.5% hits; in the data active = activity change below about -60%; inconclusive = no clear call, values can overlap the other calls; inactive = above about -39%
#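 Two-dose cell screen: HFF monolayers treated with compounds and infected with luciferase-expressing HCMV at 1 PFU/cell, 72 h at 37C, then lysed for luciferase measurement.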
# HCV inhibitor: HCV inhibition | Potency, µM (top dose mostly 41.8 µM), hits mostly inhibitors | 340,000 compounds, 3.4% hits | Huh7.5.1 HCVcc-Cre infection, luciferase reporter, 44 h | AID 651820
#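 Luciferase read-out (15 sec integration) after a 15 min room-temperature substrate step quantifies HCVcc-Cre infection. Cells, 1,000 per well, had compound added 4 h post-plating, then virus at ~0.5 moi, and were cultured 44 h.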
# Pf growth 96h: P. falciparum growth inhibition at 96 hours; P. falciparum luciferase reporter growth, 96 h; Potency, µM (top dose mostly 28.7 µM), most hits filed as inhibitors; 320,000 compounds, 6.9% hits
#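 P. falciparum expressing integrated firefly luciferase grown in erythrocytes (2% hematocrit, 0.05% parasitemia final) with compounds for 96 hours at 37 C, 5% CO2. Growth inhibition read as loss of luminescence after adding luciferase detection reagent.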
# A number is an active result; – = inactive; ? = inconclusive; · = no result given; [ ] = remark or other dose. Unless noted, calls come from the whole dose curve; as a rule, active = well fitted inhibition curve with a large enough effect; inconclusive = small, poorly fitted or top-dose-only effect, or another doubt; inactive = no such curve, though single readings can be large or run the other way.
SMILES,Pf growth 48h,HCMV antiviral,HCV inhibitor,Pf growth 96h
Cc1ccccc1NC(=O)c1sc2nc3c(c(-c4ccco4)c2c1N)CCCC3,?,–,?,·
CCOc1ccc(-n2cc(-c3ccccc3)c3c(N4CCN(c5ccccc5OC)CC4)ncnc32)cc1,·,–,·,·
Cc1ccc(-n2c(C)c([N+](=O)[O-])c3ccc(O)c(CN(C)C)c32)cc1,13µM,-93,?,·
COc1cc(C(=O)N2CC(=O)Nc3ccc(C)cc3C2c2ccc(F)cc2)cc(OC)c1OC (stereo not drawn),·,–,·,·
O=C(Nc1ccc(Br)cc1)c1ccc(F)c(S(=O)(=O)N2CCCc3ccccc32)c1,·,-98.7,·,·
COc1ccc(-c2ccc3[nH]c4c(c3c2)CCN2C(=O)[C@@H]([C@H](C)O)[C@@H](N(C)C(=O)Nc3ccc(F)cc3)C[C@@H]42)cc1,·,-100,·,·
CCN(CC)S(=O)(=O)c1ccc2c(c1)nc(CCC(=O)Nc1ccc(N3CCOCC3)cc1)n2C,15µM,–,?,?
O=C(Nc1ccnn1C1CCN(Cc2ccc(OC(F)F)cc2)CC1)C1CCCC1,?,–,22µM,–
COc1ccc(-c2cc(C)no2)cc1S(=O)(=O)NC(C)C,·,–,·,·
O=C(/C=C/c1ccco1)Nc1ccc(S(=O)(=O)N2CCOCC2)cc1,–,–,3.5µM,–
CCOC(=O)N1CCN(c2c(NC3CCN(Cc4ccccc4)CC3)c(=O)c2=O)CC1,·,-64,–,?
O=S(=O)(c1ccc(F)c(F)c1)N1CCCCCCC1,·,–,·,·
CCC1=Nc2cc(C(=O)NCC3CCCO3)ccc2Sc2ccc(Br)cc21 (stereo not drawn),2.9µM,–,?,?
Clc1ccccc1Cc1cn2cc(-c3ccccc3)nc2s1,·,–,·,·
Cc1cc(C)n(CC(O)COc2ccccc2C(=O)Nc2ccccc2)n1 (stereo not drawn),1.9µM,–,–,?
O=C(c1ccc(S(=O)(=O)c2ccccc2Cl)c([N+](=O)[O-])c1)N1CCCCCC1,?,-65,?,13µM
CC1CCCC(C)N1/N=C/c1ccc(C#N)cc1 (stereo not drawn),–,–,–,–
O=C(Nc1cccnc1)c1ccc(CSc2ccc(Cl)cc2)o1,·,–,·,·
O=C(C1CCN(c2nnc(-n3cccc3)s2)CC1)N1CCN(Cc2ccc3c(c2)OCO3)CC1,?,?,?,1.5µM
Cc1cc(N2CCN(C)CC2)nc(-c2ccccc2O)n1,?,–,?,?
COCCN(C(=O)COC(=O)C12CC3CC(CC(O)(C3)C1)C2)c1c(N)n(Cc2ccccc2)c(=O)[nH]c1=O,·,–,·,·
COc1ccc(Cn2ccc3nc(C)c(C(=O)Nc4cc(C)cc(C)c4)cc3c2=O)cc1,·,–,·,·
CC(=O)N1CCN(C(=O)CCc2nnc(CCCCc3ccccc3)o2)CC1,–,–,–,12µM
Cc1ccc(F)c(S(=O)(=O)NC(=O)C2(C)CCN2C(=O)c2ccc(C(F)(F)F)nc2C)c1 (stereo not drawn),·,-87,·,·
Cc1[nH]c2ccccc2c1C1(O)C(=O)N(Cc2ccc3c(c2)OCO3)c2ccccc21 (stereo not drawn),–,–,–,13µM
SMILES,Pf growth 48h,HCMV antiviral,HCV inhibitor,Pf growth 96h
Cc1ccc(C2C=C(c3ccccc3)Nc3nc(N4C(=O)CCC4=O)nn32)cc1 (stereo not drawn),–,-62,–,–
COC(=O)C(Cc1c[nH]c2ccccc12)NC(=O)COc1cccc(C)c1 (stereo not drawn),·,–,·,·
CSCC[C@@H](C(=O)NCc1cccs1)N1Cc2ccccc2C1=O,·,–,–,8.28µM
O=C(NCc1ccccc1)NC1CC2CCC(C1)N2Cc1ccco1 (stereo not drawn),–,–,–,–
O=C1CCC[C@H]2[C@@H](Cc3ccccc3)[C@@H](NS(=O)(=O)Cc3ccccc3)CC[C@]23CCCN13,·,–,·,·
O=C(CC12CC3CC(C1)CC(CC(=O)NC1=NCCS1)(C3)C2)NC1=NCCS1,9.28µM,–,–,·
Cc1cccc(CNc2ccc(C(CC(N)=O)NC(=O)c3ccccc3)cc2[N+](=O)[O-])c1 (stereo not drawn),?,–,?,?
COc1cccc(N2C(=O)C(O)=C(C(C)=O)C2c2ccc(OC)c(OC)c2)c1 (stereo not drawn),13µM,–,–,?
Cc1cc(NC(=O)CCC(=O)N(c2cccc(F)c2)C(C(=O)NC2CCCC2)c2ccccc2)no1 (stereo not drawn),?,–,–,?
CCC(C(=O)OCC(=O)N1CCN(S(=O)(=O)c2ccc(C)cc2C)CC1)c1ccccc1 (stereo not drawn),13µM,?,–,9.3µM
COc1ccc(-c2cc(C(=O)Nc3c(Cl)cccc3Cl)no2)cc1OC,·,–,·,·
CCNC(=O)CN(c1ccc(C)cc1)S(=O)(=O)c1ccccc1,·,-83,–,·
O=C(CSc1c2c(nc3cc(Cl)ccc13)CCCC2)NCCCN1CCOCC1,–,–,?,–
O=C(NC1=NCCS1)NC12CC3CC(CC(C3)C1)C2,–,–,–,1.17µM
O=C(C1CCN(C2CCN(Cc3ccc4c(c3)CCO4)CC2)CC1)N1CCCC1,–,–,?,–
COc1ccc(C)cc1S(=O)(=O)N1CCN(c2cccc(Cl)c2)CC1,·,–,·,·
Cc1ccc(C(=O)N(CCc2ccccc2)Cc2ccccc2)cc1S(=O)(=O)N1CCCCC1,13µM,–,?,8.3µM
O=C(Cn1c(=O)n(Cc2ccc3c(c2)OCO3)c(=O)c2ccc(C(=O)NC3CCCCC3)cc21)Nc1ccccc1F,·,–,·,·
Nc1c(C(=O)Nc2ccccc2)sc2nc(N3CCOCC3)c3c(c12)CCCC3,·,–,·,·
Cc1cccc(N(C(=O)CNC(=O)c2ccco2)C(C(=O)NC2CCCC2)c2cccnc2)c1 (stereo not drawn),–,–,–,4.1µM
O=C(CN1C(=O)c2ccccc2S1(=O)=O)c1ccccc1F,–,?,–,–
CC(=O)Nc1cccc(NC(=O)/C=C/c2ccc(S(=O)(=O)N3CCOCC3)cc2)c1,·,–,–,·
O=C(O)CCCC(=O)Nc1cccc(-c2nc3ccccc3[nH]2)c1,–,–,–,–
Cc1ccc(S(=O)(=O)NCC(c2ccco2)N2CCc3ccccc32)cc1 (stereo not drawn),?,–,?,?
COc1cccc(C2C(C#N)=C(N)N(N(C)C)C3=C2C(=O)CCC3)c1 (stereo not drawn),–,–,–,–
SMILES,Pf growth 48h,HCMV antiviral,HCV inhibitor,Pf growth 96h
Cc1ccc2c(Br)cc(Br)c(O)c2n1,12µM,·,·,6.75µM
Cc1ccc(C(=O)C2C(=O)C3CCC2C3)cc1 (stereo not drawn),·,-73,·,·
COc1cc(/C=C2/SC(=S)N(Cc3ccccc3)C2=O)ccc1OS(C)(=O)=O,–,-68.9,?,?
CCc1nn(CC(=O)NC(C)CC)c(=O)c2cc3occc3n12 (stereo not drawn),·,–,·,·
Cc1ccc(-c2c[n+](CC(=O)c3ccc(Br)cc3)c3n2CCCCC3)cc1,5.2µM,-88,–,–
O=C(CCN1C(=O)/C(=C\c2ccccc2)SC1=S)NNC(=O)c1ccncc1,–,–,–,–
CCC1=Nc2cc(C(=O)NC3CCCC3)ccc2Sc2ccc(Cl)cc21,·,-71,·,·
Cc1ccc(NC(=O)CSc2nc3ccc(Br)cc3[nH]2)c(C)c1,·,–,·,·
COCCn1c(SCC(=O)N2CCCCCC2)nc2c([nH]c3ccccc32)c1=O,?,–,–,?
O=C(NCC(=O)N(Cc1ccccc1)C(C(=O)NC1CCCC1)c1cccnc1)c1ccco1 (stereo not drawn),–,–,–,17µM
